From PubChem BioAssay (NCATS)
Unmarked numbers belong to inactive results. Records with an inconclusive call do not appear. Entries that show only a call come without a potency. Active and inactive are the calls of the source. Unless noted, the call rests on the fitted dose curve; in most records, active means well fitted curve in the direction sought with a large enough effect; inconclusive means small, poorly fitted or top-dose-only effect, or another doubt; inactive means no such curve, though single readings can be large; an effect the other way counts as inactive or inconclusive.

Assays:
[1] = target: Lysosomal acid glucosylceramidase (Homo sapiens) (UniProt P04062); experiment: Glucocerebrosidase-p2 (AID 348; in the data active means potency below about 10 µM; further: potency means the concentration at half of the fitted maximal effect); conditions: purified GBA, blue fluorogenic substrate, 40 min
Chain of Lysosomal acid glucosylceramidase (Homo sapiens) (P04062 whole entry, looked up): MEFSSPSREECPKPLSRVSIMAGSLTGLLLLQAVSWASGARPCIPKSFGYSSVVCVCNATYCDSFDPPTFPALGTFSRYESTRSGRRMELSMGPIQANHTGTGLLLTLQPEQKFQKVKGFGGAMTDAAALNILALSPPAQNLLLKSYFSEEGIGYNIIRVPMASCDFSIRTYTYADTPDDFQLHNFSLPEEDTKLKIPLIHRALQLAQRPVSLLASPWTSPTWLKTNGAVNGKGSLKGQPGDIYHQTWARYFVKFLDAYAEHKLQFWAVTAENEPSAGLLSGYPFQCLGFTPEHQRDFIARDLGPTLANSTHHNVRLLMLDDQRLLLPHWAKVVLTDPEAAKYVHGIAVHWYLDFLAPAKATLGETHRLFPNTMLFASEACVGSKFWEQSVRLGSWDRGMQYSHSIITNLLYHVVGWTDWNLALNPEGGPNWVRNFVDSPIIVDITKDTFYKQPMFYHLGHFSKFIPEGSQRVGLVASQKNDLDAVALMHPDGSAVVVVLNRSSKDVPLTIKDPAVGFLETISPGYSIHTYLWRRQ
In short: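 Normal human glucocerebrosidase (0.2 nM) with blue fluorogenic substrate (80 uM final) in citrate/phosphate pH 5.9 with 10mM sodium taurocholate, 0.01% tween-20; 40 min RT, NaOH/glycine stop; fluorescence Ex 365/Em 440; AC50 from a titration from 0.6 nM upwards.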

[2] = AP1 Signaling Pathway (AID 357; active means well fitted curve in either direction with a large enough effect, not every such curve was filed as active); conditions: ME-180 AP-1-bla reporter, EGF-induced, beta-lactamase ratio, 5 h; at 7.69 µM (top of the series) unless noted
In short: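 ME-180 cells with beta-lactamase reporter under AP-1 response element, stimulated with EC50 EGF; compounds tested in titration series, 5 h at 37 °C. CCF4 substrate added 2.5 h at room temperature; 460/530 nm emission ratio gave %activity and AC50.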

[3] = target: Cytochrome P450 1A2 (Homo sapiens) (UniProt P05177); experiment: p450-cyp1a2 (AID 410; calls by dose curve; further: potency means the concentration at half of the fitted maximal effect)
Chain of Cytochrome P450 1A2 (Homo sapiens) (P05177 whole entry, looked up): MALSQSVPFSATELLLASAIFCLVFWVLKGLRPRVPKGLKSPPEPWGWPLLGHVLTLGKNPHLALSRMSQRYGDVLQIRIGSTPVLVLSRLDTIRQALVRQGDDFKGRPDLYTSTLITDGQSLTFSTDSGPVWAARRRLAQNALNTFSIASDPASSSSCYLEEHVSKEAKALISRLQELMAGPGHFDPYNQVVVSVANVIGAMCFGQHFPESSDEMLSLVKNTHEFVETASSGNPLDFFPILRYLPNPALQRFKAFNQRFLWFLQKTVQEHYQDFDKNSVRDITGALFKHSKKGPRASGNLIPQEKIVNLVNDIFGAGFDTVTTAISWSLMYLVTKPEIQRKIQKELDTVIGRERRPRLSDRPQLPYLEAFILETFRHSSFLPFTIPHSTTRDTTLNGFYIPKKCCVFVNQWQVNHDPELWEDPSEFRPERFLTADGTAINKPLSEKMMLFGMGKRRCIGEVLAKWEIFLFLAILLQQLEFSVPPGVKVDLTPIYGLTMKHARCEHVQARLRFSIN
In short: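 20nM CYP1A2, 100uM Luciferin-ME (=Km), 100mM KPO4; cpd 10 min RT; +NADPH regen, 60 min RT; stop/detect 20 min; luminescence. Normalized to furafylline 57 uM = full inhibition.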

[4] = NFAT Signaling Pathway (AID 444; active means well fitted curve in either direction with a large enough effect, not every such curve was filed as active;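 further: carbachol stimulus at about its EC50 of 1 µM final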); conditions: Jurkat NFAT-bla M1, carbachol, beta-lactamase ratio, 5 h; at 7.69 µM (top of the series) unless noted
In short: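 Jurkat cells carrying an NFAT-driven β-lactamase reporter and co-transfected muscarinic M1 receptor were treated with compound plus carbachol (1 uM final, an EC50 level) for 5 h at 37 °C. CCF4 loading followed for 1 h at RT; 460/530 nm ratio gave %activity.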

[5] = Stat Signaling Pathway (AID 446; active means well fitted curve in either direction with a large enough effect, not every such curve was filed as active;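 further: ME-180 cervical cancer cells given 40 pM IL-6 alongside compound; SIE-controlled beta-lactamase reporter measured as 460/530 nm FRET emission ratio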)
In short: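 Emission at 460 and 530 nm (excitation 405 nm) reports SIE-controlled beta-lactamase in ME-180 cells. Cells received compound with 40 pM IL-6 for 5 hrs at 37 C; data scaled between 300 pM IL-6 and 125 nM JAK-inhibitor controls.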

[6] = target: Glucocorticoid receptor (Homo sapiens) (UniProt P04150); experiment: GR-EFC Redistribution (AID 451; calls by dose curve; further: potency means the concentration at half of the fitted maximal effect); conditions: CHO-K1 GR-EFC translocation, beta-gal luminescence, 2 h
Chain of Glucocorticoid receptor (Homo sapiens) (P04150 whole entry, looked up, the tested form may be a part): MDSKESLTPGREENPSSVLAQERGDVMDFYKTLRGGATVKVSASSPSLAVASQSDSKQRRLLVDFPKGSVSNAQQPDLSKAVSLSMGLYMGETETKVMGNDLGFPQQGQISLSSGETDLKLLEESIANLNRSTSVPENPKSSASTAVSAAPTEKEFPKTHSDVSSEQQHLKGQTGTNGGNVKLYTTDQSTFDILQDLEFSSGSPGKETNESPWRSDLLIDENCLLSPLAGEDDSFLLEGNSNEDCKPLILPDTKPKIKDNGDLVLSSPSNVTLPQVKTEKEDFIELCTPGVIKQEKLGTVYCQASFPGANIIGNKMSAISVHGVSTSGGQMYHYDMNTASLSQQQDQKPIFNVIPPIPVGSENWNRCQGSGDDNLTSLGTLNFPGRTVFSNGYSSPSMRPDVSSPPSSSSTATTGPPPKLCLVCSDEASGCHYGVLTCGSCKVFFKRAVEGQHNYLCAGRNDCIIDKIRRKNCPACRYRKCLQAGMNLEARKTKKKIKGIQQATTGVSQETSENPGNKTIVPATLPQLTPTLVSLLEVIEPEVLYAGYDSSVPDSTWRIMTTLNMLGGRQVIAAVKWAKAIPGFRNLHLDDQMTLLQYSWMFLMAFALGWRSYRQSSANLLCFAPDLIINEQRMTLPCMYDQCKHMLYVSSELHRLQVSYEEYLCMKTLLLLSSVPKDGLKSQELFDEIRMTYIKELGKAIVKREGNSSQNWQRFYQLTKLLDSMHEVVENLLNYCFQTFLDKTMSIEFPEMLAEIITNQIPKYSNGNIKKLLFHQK
In short: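 CHO-K1 cells stably expressing nuclear-localized β-gal enzyme acceptor and GR fused C-terminally to the enzyme donor fragment; ligand-driven nuclear translocation restores β-gal by complementation. Compounds titrated up to 46 uM final, 2 h at 37 °C; luminescence read.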

[7] = target: Mitogen-activated protein kinase 10 (Mus musculus) (UniProt Q61831); experiment: JNK3 AlphaScreen Assay (AID 530; active means well fitted curve in either direction with a large enough effect, not every such curve was filed as active;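 further: kinase came from lysate of stimulated human HepG2 cells; signal reports phosphorylation of biotinylated GST-cJun 1-79 at Ser73 with 10 µM ATP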)
In short: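 Biotinylated GST-cJun(1-79) served as substrate for JNK3 in HepG2 lysates stimulated with IL-1beta and TNF-alpha. ATP was 10 uM final, pH 7.6. Ser73 phosphorylation was quantified by AlphaScreen (680 nm excitation).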

[8] = target: Cytochrome P450 3A4 (Homo sapiens) (UniProt P08684); experiment: qHTS Assay for Activators of Cytochrome P450 3A4 (AID 885); further: nearly all actives have a fitted effect of over 65% in size
Chain of Cytochrome P450 3A4 (Homo sapiens) (P08684 whole entry, looked up): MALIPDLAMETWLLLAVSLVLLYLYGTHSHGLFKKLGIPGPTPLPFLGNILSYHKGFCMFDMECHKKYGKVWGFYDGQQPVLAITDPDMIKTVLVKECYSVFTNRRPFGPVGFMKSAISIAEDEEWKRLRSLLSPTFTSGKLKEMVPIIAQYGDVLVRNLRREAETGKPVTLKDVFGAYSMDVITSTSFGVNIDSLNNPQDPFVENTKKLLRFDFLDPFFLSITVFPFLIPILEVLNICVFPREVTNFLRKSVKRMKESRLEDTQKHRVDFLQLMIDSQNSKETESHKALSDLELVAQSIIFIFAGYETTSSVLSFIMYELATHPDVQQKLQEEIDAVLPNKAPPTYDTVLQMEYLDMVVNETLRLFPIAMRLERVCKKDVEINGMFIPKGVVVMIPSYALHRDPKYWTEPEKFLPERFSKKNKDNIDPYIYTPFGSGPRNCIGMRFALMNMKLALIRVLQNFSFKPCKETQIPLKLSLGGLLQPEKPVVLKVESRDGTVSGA
In short: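 Activators are scored by enhanced luminescence from CYP3A4 conversion of luciferin-PPXE (25uM, equal to KM) to luciferin, after 60 min at RT with an NADPH-regenerating system.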

[9] = target: Cytochrome P450 2C19 (Homo sapiens) (UniProt P33261); experiment: qHTS Assay for Inhibitors and Substrates of Cytochrome P450 2C19 (AID 899); further: potency means the concentration at half of the fitted maximal effect; nearly all actives have a fitted effect of over 60% in size
In short: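 In 50mM KPO4, the reaction held 5nM enzyme and KM-level (10uM) Luciferin-H EGE; it ran 60 min at 37C after NADPH regeneration and a 10 min compound preincubation. Luminescence values were scaled to 57uM ketoconazole as complete inhibition.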

[10] = target: Dual specificity protein kinase CLK4 (Homo sapiens) (UniProt Q9HAZ1); experiment: qHTS Assay for Inhibitors of CDC-like Kinase 4 (Kinase-Glo Assay) (AID 1770); further: nearly all actives have a fitted effect of over 65% in size
Chain of Dual specificity protein kinase CLK4 (Homo sapiens) (Q9HAZ1 whole entry, looked up): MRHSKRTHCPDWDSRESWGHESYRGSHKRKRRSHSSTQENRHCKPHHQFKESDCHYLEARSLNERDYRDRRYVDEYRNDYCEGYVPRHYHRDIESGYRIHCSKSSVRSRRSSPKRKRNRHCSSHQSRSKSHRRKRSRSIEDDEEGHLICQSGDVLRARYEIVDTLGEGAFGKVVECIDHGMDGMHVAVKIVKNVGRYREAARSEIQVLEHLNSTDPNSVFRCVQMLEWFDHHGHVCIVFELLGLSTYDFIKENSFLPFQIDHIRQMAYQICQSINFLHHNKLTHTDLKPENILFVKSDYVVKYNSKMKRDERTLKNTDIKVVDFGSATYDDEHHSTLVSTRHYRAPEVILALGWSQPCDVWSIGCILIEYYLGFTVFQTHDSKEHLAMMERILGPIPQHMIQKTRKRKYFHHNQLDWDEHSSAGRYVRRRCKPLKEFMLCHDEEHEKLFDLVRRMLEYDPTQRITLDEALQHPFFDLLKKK
In short: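 Readout: Kinase-Glo luminescence from ATP left after a 4.5 h room-temperature reaction of 25 nM Clk4 with 100 uM RS peptide and 1 uM ATP (final). Buffer: 25 mM Tris pH 7.5, 10 mM MgCl2.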

[11] = target: Dual specificity protein kinase CLK4 (Homo sapiens) (UniProt Q9HAZ1); experiment: qHTS Assay for Inhibitors of CDC-like Kinase 4 (ADP-Glo Assay) (AID 1771); further: nearly all actives have a fitted effect of over 70% in size
In short: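 25 nM Clk4, 100 uM RS peptide, 1 uM ATP (final); 2 mM MgCl2, 0.5 mM EGTA, 2.5 mM DTT, 0.01% Triton X-100; 1 hr RT. ADP-Glo readout: ATP depletion 45 min, conversion/luciferase 30 min, luminescence.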

[12] = target: Dual specificity protein kinase CLK4 (Homo sapiens) (UniProt Q9HAZ1); experiment: qHTS Assay for Inhibitors of CDC-like Kinase 4 (ADP-FP Assay) (AID 1795);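 further: recombinant human CLK4 phosphorylating RS repeat peptide at 1 µM ATP; nearly all actives have a fitted effect of over 60% in size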
In short: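 FP readout: Orange Transcreener ADP2 tracer (4 nM) plus ADP antibody, read after 30 min at room temperature. Kinase step: 6.25 nM Clk4, 100 uM RS peptide, 1 uM ATP, pH 7.5, 1 h.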

[13] = target: Ubiquitin carboxyl-terminal hydrolase 1 (Homo sapiens) (UniProt O94782); experiment: Inhibitors of USP1/UAF1: Pilot qHTS (AID 504865);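 further: rhodamine fluorescence freed from ubiquitin-rhodamine substrate followed over time; top concentration of the series differs between compounds; nearly all actives have a fitted effect of over 35% in size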
In short: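 1nM USP1/UAF1 + cpd, 15 min RT; start w/ Ub-Rho 150nM final; kinetic FL 480/540 nm, 6 reads q60 s. Buffer 50mM HEPES pH 7.8, 0.5mM EDTA, 1mM TCEP, 0.01% Tween-20, 0.1 mg/ml BSA.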

[14] = target: Rap guanine nucleotide exchange factor 3 (Homo sapiens) (UniProt O95398); experiment: Confirmatory qHTS for antagonist of cAMP-regulated guanine nucleotide exchange factor 3 (EPAC1) (AID 1645880); conditions: EPAC1 Rap1B-BODIPY-GDP exchange, fluorescence; activity, negative = inhibition: at 115 µM (top of the series); further: nearly all actives have a fitted effect of over 55% in size
Chain of Rap guanine nucleotide exchange factor 3 (Homo sapiens) (O95398 whole entry, looked up): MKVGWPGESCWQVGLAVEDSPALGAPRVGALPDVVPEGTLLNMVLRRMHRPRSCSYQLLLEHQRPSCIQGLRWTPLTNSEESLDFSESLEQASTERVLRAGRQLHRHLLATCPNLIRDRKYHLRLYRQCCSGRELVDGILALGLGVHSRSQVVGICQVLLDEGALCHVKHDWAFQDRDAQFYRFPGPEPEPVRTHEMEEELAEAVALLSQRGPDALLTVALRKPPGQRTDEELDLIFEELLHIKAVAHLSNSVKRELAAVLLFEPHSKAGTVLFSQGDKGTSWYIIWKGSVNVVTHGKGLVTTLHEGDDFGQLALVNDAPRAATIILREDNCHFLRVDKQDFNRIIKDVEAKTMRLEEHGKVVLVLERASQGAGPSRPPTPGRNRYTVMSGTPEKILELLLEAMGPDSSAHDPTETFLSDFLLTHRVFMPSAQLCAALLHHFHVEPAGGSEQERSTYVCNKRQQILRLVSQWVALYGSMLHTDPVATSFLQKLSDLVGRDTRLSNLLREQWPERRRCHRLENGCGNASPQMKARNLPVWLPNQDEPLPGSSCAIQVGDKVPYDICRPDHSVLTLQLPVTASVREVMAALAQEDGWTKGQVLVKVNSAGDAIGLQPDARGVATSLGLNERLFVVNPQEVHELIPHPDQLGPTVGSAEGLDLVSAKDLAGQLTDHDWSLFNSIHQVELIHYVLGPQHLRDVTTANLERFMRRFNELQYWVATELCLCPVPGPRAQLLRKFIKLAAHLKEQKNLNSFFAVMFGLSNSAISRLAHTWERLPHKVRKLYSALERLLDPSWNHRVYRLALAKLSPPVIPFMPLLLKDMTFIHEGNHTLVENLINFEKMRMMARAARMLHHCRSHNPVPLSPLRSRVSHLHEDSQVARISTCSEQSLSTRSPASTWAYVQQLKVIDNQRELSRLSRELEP
In short: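 Released BODIPY-GDP fluoresces less than Rap1-bound BODIPY-GDP; the signal is followed at 480/540 nm at 5-min intervals over 30 min, after 5 min at room temperature. Reactions contain 100 nM EPAC1, 250 nM RAP1B-BODIPY-GDP and 50 uM GDP; results are normalized to ATA and DMSO.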

[15] = target: Rap guanine nucleotide exchange factor 3 (Homo sapiens) (UniProt O95398); experiment: Confirmatory qHTS for agonist of cAMP-regulated guanine nucleotide exchange factor 3 (EPAC1) (AID 1645881); further: nearly all actives have a fitted effect of over 75% in size; further: potency means the concentration at half of the fitted maximal effect;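 on activation: EPAC1 catalysed release of BODIPY-GDP from Rap1B seen as fluorescence loss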
[16] = target: Rap guanine nucleotide exchange factor 4 (Homo sapiens) (UniProt Q8WZA2); experiment: Confirmatory qHTS for agonist of cAMP-regulated guanine nucleotide exchange factor 4 (EPAC2) (AID 1645884);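 further: nucleotide exchange releases bodipy-GDP from Rap1 and this lowers its fluorescence; nearly all actives have a fitted effect of over 65% in size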; further: potency means the concentration at half of the fitted maximal effect
Chain of Rap guanine nucleotide exchange factor 4 (Homo sapiens) (Q8WZA2 whole entry, looked up): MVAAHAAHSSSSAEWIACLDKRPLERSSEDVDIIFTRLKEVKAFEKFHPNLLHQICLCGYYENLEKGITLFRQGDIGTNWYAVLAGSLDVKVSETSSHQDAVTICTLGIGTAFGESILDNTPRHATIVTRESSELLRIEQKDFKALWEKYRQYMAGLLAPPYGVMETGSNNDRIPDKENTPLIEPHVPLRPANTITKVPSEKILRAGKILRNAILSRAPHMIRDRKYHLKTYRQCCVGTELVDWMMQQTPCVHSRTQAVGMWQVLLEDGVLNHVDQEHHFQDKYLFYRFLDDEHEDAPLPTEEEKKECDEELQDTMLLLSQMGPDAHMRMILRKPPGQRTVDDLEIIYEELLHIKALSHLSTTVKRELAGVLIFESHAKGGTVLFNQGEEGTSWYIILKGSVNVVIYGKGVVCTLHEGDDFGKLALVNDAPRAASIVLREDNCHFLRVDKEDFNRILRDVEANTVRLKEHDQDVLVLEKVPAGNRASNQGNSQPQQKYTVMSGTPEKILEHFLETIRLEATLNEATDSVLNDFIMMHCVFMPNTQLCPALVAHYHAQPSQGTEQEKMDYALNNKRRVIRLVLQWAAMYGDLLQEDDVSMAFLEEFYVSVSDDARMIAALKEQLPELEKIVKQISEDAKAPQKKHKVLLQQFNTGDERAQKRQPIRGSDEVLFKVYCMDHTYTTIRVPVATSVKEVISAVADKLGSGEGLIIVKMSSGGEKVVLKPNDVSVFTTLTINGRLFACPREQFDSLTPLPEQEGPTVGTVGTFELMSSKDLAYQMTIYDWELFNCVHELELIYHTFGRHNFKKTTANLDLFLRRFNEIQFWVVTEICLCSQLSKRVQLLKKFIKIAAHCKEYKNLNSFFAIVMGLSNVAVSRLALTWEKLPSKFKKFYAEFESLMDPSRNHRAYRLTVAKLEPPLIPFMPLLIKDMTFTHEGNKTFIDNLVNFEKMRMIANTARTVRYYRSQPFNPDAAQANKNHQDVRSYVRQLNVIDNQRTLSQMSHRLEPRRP

[17] = target: Rap guanine nucleotide exchange factor 4 (Homo sapiens) (UniProt Q8WZA2); experiment: Confirmatory qHTS for antagonist of cAMP-regulated guanine nucleotide exchange factor 4 (EPAC2) (AID 1645885); further: nearly all actives have a fitted effect of over 25% in size; further: potency means the concentration at half of the fitted maximal effect
[18] = target: Cytochrome P450 2C9 (Homo sapiens) (UniProt P11712); experiment: qHTS Assay for Inhibitors and Substrates of Cytochrome P450 2C9 (AID 883); further: potency means the concentration at half of the fitted maximal effect; nearly all actives have a fitted effect of over 60% in size
In short: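 CYP2C9 deoxyluciferin hydroxylation, 37C, 60 min with NADPH regeneration; 10nM enzyme, 100uM Luciferin-H (KM). Glo detection reagent stopped reaction; luminescence normalized to sulphaphenazole (57uM) full inhibition.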

[19] = target: Cytochrome P450 3A4 (Homo sapiens) (UniProt P08684); experiment: qHTS Assay for Inhibitors and Substrates of Cytochrome P450 3A4 (AID 884); further: potency means the concentration at half of the fitted maximal effect; nearly all actives have a fitted effect of over 50% in size
In short: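 Luminescent readout of luciferin produced by CYP3A4 (20 nM) dealkylation of Luciferin-PPXE, 25 uM (its KM). NADPH-driven reaction ran 60 min at RT after 10 min compound preincubation; data scaled to 57 uM ketoconazole as 100% inhibition.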

[20] = target: DNA dC->dU-editing enzyme APOBEC-3G (Homo sapiens) (UniProt Q9HC16); experiment: qHTS for inhibitors of Vif-A3G interactions: Validation (AID 588379)
In short: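 Yellow fluorescence (Ex 488, Em 500-530) of Vif-coexpressing HeLa A3G-eYFP cells, scanned by Acumen cytometer, reports blocked A3G degradation. Cells plated at 700/well overnight at 37 deg C before compound addition, then a further overnight compound incubation at 37 deg C.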

[21] = target: Glucocorticoid receptor (Homo sapiens) (UniProt P04150); experiment: GR-GFP Redistribution (AID 450;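 active means compounds whose dose series gives a full or clear partial fitted curve of increased nuclear translocation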; further: potency means the concentration at half of the fitted maximal effect); conditions: U2OS GR-GFP nuclear translocation, laser cytometry, 2 h
[22] = qHTS Assay for Identification of Small Molecule Agonists for Hypoxia Response Element Signaling Pathway (AID 914; active means well fitted activation curve with a large enough effect in the signal ratio, with a control signal flat, not every such curve was filed as active; the % refers to the signal ratio; further: potency means the concentration at half of the fitted maximal effect); conditions: ME-180 (cervical carcinoma) HRE-bla reporter, beta-lactamase ratio, CoCl2, 17 h; activation: active compounds read high
In short: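 Compounds in a titration series were added to ME-180 reporter cells alongside an EC50 level of CoCl2. After 17 hours, beta-lactamase activity was read as the 460nm/530nm emission ratio of CCF4, giving AC50 values.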

[23] = target: Tumor susceptibility gene 101 protein (Homo sapiens) (UniProt Q99816); experiment: qHTS Assay for Iinhibitors of HIV-1 Budding by Blocking the Interaction of PTAP/TSG101: Hit Validation (AID 651600); further: potency means the concentration at half of the fitted maximal effect; nearly all actives have a fitted effect of over 70% in size
In short: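 Tsg101 binding domain 10 uM + FITC-PTAP peptide 50 nM (final), 10 mM HEPES pH 7.5/0.15 M NaCl/0.01% Tween 20/3 mM EDTA/0.1 mM TCEP; 20 min RT; FP read, FITC filters.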

[24] = target: Rap guanine nucleotide exchange factor 3 (Homo sapiens) (UniProt O95398); experiment: Counterscreen qHTS for agonist of cAMP-regulated guanine nucleotide exchange factor 3 (EPAC1) (AID 1645889); further: potency means the concentration at half of the fitted maximal effect; nearly all actives have a fitted effect of over 40% in size
In short: (§1)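 Measured: fluorescence of BODIPY-GDP bound to Rap1B, which falls as exchange proceeds. Conditions include 50 uM competing GDP, 5 and 30 min reads, and a later cAMP challenge for antagonist detection.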

[25] = target: Rap guanine nucleotide exchange factor 3 (Homo sapiens) (UniProt O95398); experiment: Counterscreen qHTS for antagonist of cAMP-regulated guanine nucleotide exchange factor 3 (EPAC1) (AID 1645888)
In short: as §1

COc1cccc(Cn2c(=O)c(CCc3ccccc3)nc3cnc(N4CCN(C)CC4)nc32)c1
Potency [1]: > 11.4 µM
activity change, negative = inhibition [2]: -3.73%
Potency [3]: 15.8 µM (active)
activity change, negative = inhibition [4]: 8.33%
outcome [5]: inactive
Potency [6]: > 46 µM
Potency [7]: inactive
outcome [8]: inactive
Potency [9]: 7.94 µM (active)
Potency [10]: inactive
Potency [11]: inactive
Potency [12]: inactive
Potency [13]: inactive
Potency [14]: inactive
Potency [15]: inactive
Potency [16]: inactive
Potency [17]: inactive

CC(C)=CCc1c(O)cc(O)c2c1O[C@H](c1ccccc1)CC2=O
Potency [3]: 0.316 µM (active)
Potency [7]: inactive
Potency [18]: 3.16 µM (active)
Potency [19]: 12.6 µM (active)
outcome [8]: inactive
Potency [9]: 1 µM (active)
outcome [20]: inactive
Potency [14]: inactive
Potency [15]: inactive
Potency [16]: inactive
Potency [17]: 39.3 µM (active)

CN1CCN(c2ncc3nc(-c4cccs4)c(=O)n(CCc4ccccc4)c3n2)CC1
Potency [1]: > 11.4 µM
Potency [3]: 2.51 µM (active)
Potency [21]: > 9.22 µM
Potency [6]: > 46 µM
outcome [8]: inactive
Potency [22]: 3.16 µM (active)
Potency [10]: inactive
Potency [11]: inactive
Potency [12]: inactive
Potency [13]: inactive
Potency [14]: inactive
Potency [15]: inactive
Potency [16]: inactive
Potency [17]: inactive

O=C(c1ccco1)N1CCC2(CC1)CN(c1cccc(-c3ccccc3)c1)C2
Potency [1]: > 11.4 µM
activity change, negative = inhibition [2]: -23.1%
Potency [3]: 7.94 µM (active)
outcome [5]: inactive
Potency [6]: > 46 µM
Potency [14]: inactive
Potency [15]: inactive
Potency [16]: inactive
Potency [17]: inactive

CCNc1ccc2noc3c2c1C(=O)c1ccccc1-3
Potency [23]: 3.26 µM (active)
Potency [14]: inactive
Potency [15]: 100 µM (active)
Potency [16]: 100 µM (active)
Potency [17]: 16.9 µM (active)
Potency [24]: 22.4 µM (active)

COc1ccc(-c2nc(C)ncc2-c2ccc(Cl)cc2)c(O)c1
Potency [14]: inactive
Potency [15]: inactive
Potency [16]: inactive
Potency [25]: inactive
